Bioassay records from PubChem.
IL-1B inflam inh: inhibitors of inflammasome signaling (IL-1 beta secretion) | THP-1 LPS/ATP IL-1B secretion, AlphaLISA, 16 h; stronger effect = lower value | activity change, % at 57.5 µM | actives 4.7% (n = 360,000); in the data active = activity change below about -50%; inconclusive = mostly about -30% to -49%; also: % is scaled to controls: 0 for no effect and ±100 for the full control effect
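THP-1 cells pretreated 1 hr with compounds (up to 57.5 uM final), then stimulated with LPS (250 ng/mL final) plus ATP (1.25 mM final); secreted IL-1B measured by AlphaLISA after 16 hr, decreased signal indicating inhibition.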
Giardia kill: kills Giardia lamblia; AID 540267; actives 0.15% (n = 340,000); Giardia lamblia trophozoite viability; activity change, % at 7.66 µM, hits read low; in the data active = activity change below about -80%; inconclusive = between about -30% and that limit;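 also: parasites exposed to compound for two days anaerobically before the ATP read; % is scaled to controls: 0 for no effect and ±100 for the full control effect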
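Compounds were tested on trophozoites seeded at 100 cells/well and held 48 hrs at 37 deg C anaerobically. An ATP-based luminescent kit measured the remaining live cells.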
HT1080 IDH1KD tx: kills HT-1080 cells with IDH1 knockdown; AID 686971; HT-1080 IDH1 knockdown viability, ATP luminescence, 48 h; actives 2% (n = 360,000); Potency, µM (titrated, usually from 46.1 µM), for inactives: at the top dose activity, negative = toxicity, actives largely listed as cytotoxic;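 also: potency is read from the fitted curve at half-maximal effect; 0% = DMSO wells and -100% = cell-free medium wells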
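% activity derives from luminescence (CellTiter-Glo), normalised to DMSO and no-cell wells. HT-1080-IDH1KD cells, 750/well, had 48 h compound exposure at 37 °C.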
TGFb SMAD3 inh: inhibitors of TGF-b signaling; actives 1.2% (n = 410,000); HepG2 CAGA-GFP TGF-b/SMAD3 reporter, GFP fluorescence, 18 h; TGF-beta stimulated, 500 pg/mL final; Potency, µM (series often up to 46.1 µM), for inactives: at the highest dose activity, negative = inhibition, usual class: inhibitors; AID 588855; also: potency is read from the fitted curve at half-maximal effect; % is scaled to controls: 0 for no effect and ±100 for the full control effect; nearly all actives have a fitted effect of over 65% in size
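GFP signal (ex488/em500-530) from TGF-beta-stimulated HEPG2 CAGA-GFP cells, 500 pg/mL final, 18 h at 37 degrees C in DMEM plus 1% FBS, normalized to unstimulated and DMSO-stimulated controls.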
HepG2 tox: HepG2 cytotoxicity, counter-screen for TGF-b inhibitors; HepG2 CAGA-GFP viability, ATP luminescence, 18 h; Potency, µM (top dose mostly 46.1 µM), without a hit: at the top dose activity change, negative = cytotoxicity, usual class: cytotoxic; actives 0.76% (n = 410,000); also: potency is read from the fitted curve at half-maximal effect
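HepG2 CAGA-GFP cells (1000/well, DMEM with 1% FBS) received compound, then TGF-beta at 500 pg/mL final, and were incubated 18 hours at 37 degrees C. Viability was read by CellTiter-Glo luminescence. Media-only wells were set as complete cell-killing and DMSO as no toxicity.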
HT1080-NT tox: kills 2HG-producing HT-1080-NT fibrosarcoma cells. Potency, µM (doses to about 46.1 µM), inactives show at the top dose activity, negative = less viability, actives largely listed as cytotoxic. actives 1.6% (n = 360,000). HT-1080-NT fibrosarcoma viability, CellTiter-Glo ATP luminescence, 48 h;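 also: NT is the 2HG producing partner of a matched IDH1 knockdown line; potency is read from the fitted curve at half-maximal effect; 0% = DMSO-treated cells and -100% = media-only wells without cells; nearly all actives have a fitted effect of over 55% in size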
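750 cells/well, RPMI + 5% FBS; 2 h settle, compound pin-transfer, 48 h at 37 degrees C. CellTiter-Glo 10 min RT, luminescence. Normalized to DMSO and media-only wells.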
* marks the source's active call; other numbers are inactive results; ? = inconclusive; . = not tested or not shown; ! = not active in a repeat. Hits are enriched below; roughly 6.5% of the tested compounds scored in any of these assays. Unless noted, calls follow the shape of the dose curve; as a rule, active = well fitted curve in the direction sought with a large enough effect; inconclusive = small, poorly fitted or top-dose-only effect, or another doubt; inactive = no such curve, though single readings can be large; an effect the other way counts as inactive or inconclusive.

SMILES | IL-1B inflam inh | Giardia kill | HT1080 IDH1KD tx | TGFb SMAD3 inh | HepG2 tox | HT1080-NT tox
NNC(=O)c1sccc1OCc1ccc(F)cc1 | 32 | 5 | 2% | -2% | -1% | 3%
O=C(Nc1ccccc1)Nc1ccc(Br)cc1F | ? | -4 | -1% | -2% | -11% | 7%
CC(NC(=O)Nc1nnc(C(F)(F)F)s1)(C(F)(F)F)C(F)(F)F | -62* | 4 | 3.3µM* | ? | -43% | 7.3µM*
CC1CC(N(C(=O)c2ccccc2Cl)c2ccccc2)c2ccccc2N1 (stereo not given) | 22 | 0 | 23µM* | -7% | 1% | 23µM*
O=C(Nc1cccc2ccccc12)OC1C=CS(=O)(=O)C1 (stereo not given) | . | 6 | ? | 1% | 2% | 18µM*
CNc1ccc(/C=C2\CSc3ccccc3C2=O)cc1[N+](=O)[O-] | 17 | 0 | ? | -18% | -3% | ?
O=C(N/N=C/c1ccc(OC(F)F)cc1OC(F)F)c1ccc(Br)cc1 | 16 | -6 | 13% | -6% | 1% | 15%
O=C(CN1C(=O)COc2ccccc21)NCCCN1CCOCC1 | 15 | 4 | 9% | -7% | -14% | 0%
Oc1ccc2c(c1)c1c3n2CCNC3CCC1 (stereo not given) | 4 | -8 | 11% | ? | 7% | 4%
CN1CCN(c2ccc(S(=O)(=O)N3CCCCC3)cc2NC(=O)COc2cccc(Cl)c2)CC1 | -52* | 10 | -2% | 14% | -12% | -5%
Cc1ccc(/C=C/C(=O)c2ccccc2O)cc1 | -102* | 10 | ? | ? | -22% | ?
CC1=Nc2ccc(Br)cc2C(c2ccccc2)N1CC(=O)O (stereo not given) | -9 | -1 | 15% | 6% | 1% | 16%
CCC(C)(C)n1nnnc1C(c1cc2ccc(C)cc2[nH]c1=O)N(Cc1cccnc1)Cc1ccco1 (stereo not given) | -69* | 12 | -25% | ? | -18% | 0%
CCOC(=O)[C@@H]1[C@H]2COc3cc(OC)ccc3[C@H]2N2C(=O)N(c3ccccc3)C(=O)[C@]12C | -20 | -17 | 0% | -8% | -1% | 0%
CC(C(=O)Nc1nc(-c2ccc(F)cc2)cs1)N1C(=O)C2CC=CCC2C1=O (stereo not given) | -81* | -10 | 21% | -1% | 1% | 10%
Nc1c(C(=O)CSc2nc(-c3ccccc3)cs2)c(=O)[nH]c(=O)n1C1CC1 | -19 | 5 | 0% | -13% | -9% | -2%
CCOc1cc(/C=N/O)cc(Br)c1OCc1ccc(Cl)cc1 | -78* | -3 | ? | ? | -95% | ?
Cc1cc(C)n(Cc2ccc(NC(=O)c3ccc(COc4ccccc4Br)cc3)cc2)n1 | -75* | -8 | ? | 41% | -13% | ?
O=c1[nH]c(=O)n(Cc2ccco2)c2c1C(C(F)(F)F)(C(F)(F)F)N=C(c1ccc(F)cc1)N2 | -68* | 4 | ? | ? | -29% | ?
COc1ccc(NC(=O)COC(=O)Cn2cnc3ccccc32)cc1 | 0 | 47 | -1% | -9% | -3% | -2%
COc1cc(C(=O)N2CCN(c3cc(Cl)ccc3Cl)CC2)cc(OC)c1OC | 66 | -12 | 0.65µM* | ? | 1% | 1.3µM*
CCc1ccc(NC(=O)C2=CC(c3cccs3)=NS(=O)(=O)N2C)cc1 | -19 | 5 | -4% | 13µM*! | -26% | -3%
COc1cc(CNCc2ccccc2)c(Br)cc1OC1CCCC1 | -55* | -13 | ? | 0% | 0% | ?
